Source: PubChem BioAssay (Tox21)
Inconclusive results are not listed. The source made the active and inactive calls. The call rests on the fitted dose curve; in most records, active means well fitted curve in the direction sought with a large enough effect in the repeat runs; inconclusive means weak or mixed curves; inactive means no such curve, though single readings can be large; an effect the other way counts as inactive or inconclusive.

Tests used:
[1] = qHTS RealTime-Glo MT Cell Viability Assay in HEK293 cells - 0 hour (AID 1224880); further: top concentration of the series differs between compounds; nearly all actives have a fitted effect of over 45% in size
Procedure, shortened: (§1)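 Nonlytic bioluminescent viability monitoring. HEK293 at 600 cells/well with reagent; 5 h settle; compound transfer by pintool; plates held at 37 C and read at set time points.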

[2] = A CellTox Green Cytotoxicity Assay to monitor cytotoxicity in HEK293 cells - 32 hour (AID 1224881); further: nearly all actives have a fitted effect of over 40% in size; further: potency means the concentration at half of the fitted maximal effect
Procedure, shortened: (§2)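 Cytotoxicity was tracked continuously in HEK293 cells by a DNA-binding dye excluded from viable cells. Compounds were transferred in DMSO 5 h after seeding; fluorescence was recorded at intervals up to 40 h.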

[3] = A CellTox Green Cytotoxicity Assay to monitor cytotoxicity in HepG2 cells - 32 hour (AID 1224883); further: nearly all actives have a fitted effect of over 50% in size; further: potency means the concentration at half of the fitted maximal effect
Procedure, shortened: (§3)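 Real-time, homogeneous cytotoxicity readout: dead-cell DNA staining by CellTox Green in HepG2 monolayers, fluorescence measured at timed intervals up to 40 h of continuous compound exposure.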

[4] = A CellTox Green Cytotoxicity Assay to monitor cytotoxicity in HEK293 cells - 8 hour (AID 1224884); further: nearly all actives have a fitted effect of over 35% in size
Procedure, shortened: as §2

[5] = qHTS RealTime-Glo MT Cell Viability Assay in HepG2 cells - 16 hour (AID 1224885); further: nearly all actives have a fitted effect of over 50% in size
Procedure, shortened: (§4)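 Compound treatment began 5 h after plating HepG2 cells (600/well) with NanoLuc luciferase and prosubstrate. Plates stayed at 37 C for 40 h; luminescence was captured at six time points, 0 h through 40 h.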

[6] = qHTS RealTime-Glo MT Cell Viability Assay in HEK293 cells - 24 hour (AID 1224886); further: top concentration of the series differs between compounds; nearly all actives have a fitted effect of over 50% in size
Procedure, shortened: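 Quantitative high-throughput screen of the Tox21 10K library in HEK293: cells and RealTime-Glo reagents plated together, compound added at 5 h, luminescence monitored through 40 h at 37 C.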

[7] = qHTS RealTime-Glo MT Cell Viability Assay in HEK293 cells - 8 hour (AID 1224887); further: top concentration of the series differs between compounds; nearly all actives have a fitted effect of over 50% in size
Procedure, shortened: as §1

[8] = A CellTox Green Cytotoxicity Assay to monitor cytotoxicity in HEK293 cells - 16 hour (AID 1224888); further: nearly all actives have a fitted effect of over 35% in size
Procedure, shortened: as §2

[9] = qHTS RealTime-Glo MT Cell Viability Assay in HepG2 cells - 0 hour (AID 1224889); further: nearly all actives have a fitted effect of over 50% in size
Procedure, shortened: as §4

[10] = A CellTox Green Cytotoxicity Assay to monitor cytotoxicity in HepG2 cells - 0 hour (AID 1224882); further: nearly all actives have a fitted effect of over 35% in size
Procedure, shortened: as §3
On the % scale 0 is the no-effect control and ±100 the full control effect.

O=C(O)[C@@H](O)[C@H](O)[C@H](O)[C@@H](O)C(=O)O
inactive: outcome [1] | Potency [2] | Potency [3] | Potency [4] | outcome [5] | Potency [6] | Potency [7] | Potency [8] | Potency [9]

Nc1ccc(Oc2ccc(N)c(N)c2)cc1
inactive: outcome [1] | Potency [2] | Potency [10] | Potency [4] | Potency [8]

CC(Oc1c(Cl)cccc1Cl)C1=NCCN1 (stereo not given)
inactive: outcome [1] | Potency [2] | Potency [3] | Potency [4] | outcome [5] | Potency [6] | Potency [7] | Potency [8] | Potency [9]

CC(=O)N[C@@H](CC(C)C)C(=O)O
inactive: outcome [1] | Potency [2] | Potency [3] | Potency [4] | Potency [7] | Potency [8] | Potency [9]

O=C(C(Cl)Cl)N1CCOC12CCCCC2
inactive: outcome [1] | Potency [10] | Potency [3] | Potency [4] | outcome [5] | Potency [6] | Potency [7] | Potency [8] | Potency [9]

O=C(O)CN(CCN(CC(=O)O)CC(=O)O)CCN(CC(=O)O)CC(=O)O
inactive: activity change, negative = cytotoxicity [1] 6.1% [at 15.8 µM] | cytotoxicity increase [2] 18.1% [at 15.8 µM] | cytotoxicity increase [3] 22% [at 15.8 µM] | cytotoxicity increase [4] 18.1% [at 15.8 µM] | activity change [8] 12.4% [at 15.8 µM, hits give high values]

COC(=O)N[C@H](C(=O)N[C@@H](Cc1ccccc1)[C@@H](O)CN(Cc1ccc(-c2ccccn2)cc1)NC(=O)[C@@H](NC(=O)OC)C(C)(C)C)C(C)(C)C
inactive: outcome [1] | Potency [2] | Potency [4] | Potency [6] | Potency [7] | Potency [8]

C[C@@H]1CN(c2c(F)c(N)c3c(=O)c(C(=O)O)cn(C4CC4)c3c2F)C[C@H](C)N1
inactive: activity change, negative = cytotoxicity [1] -2.5% [at 15.8 µM] | cytotoxicity [10] 5.9% [at 15.8 µM] | cytotoxicity increase [3] -7.06% [at 15.8 µM] | cytotoxicity increase [4] -0.635% [at 15.8 µM] | activity change, negative = cytotoxic [5] 0.182% [at 15.8 µM] | activity change, negative = cytotoxicity [6] 4.31% [at 15.8 µM] | activity change, negative = cytotoxicity [7] 0.0014% [at 15.8 µM] | activity change [8] -0.126% [at 15.8 µM, hits give high values]

Clc1cccc(-c2cc(Cl)cc(Cl)c2)c1
inactive: outcome [1] | Potency [10] | outcome [5] | Potency [6] | Potency [7] | Potency [9]
active: Potency [2] 42.1 µM

COc1ccc(S(=O)(=O)Nc2nnc(CC(C)C)s2)cc1
inactive: outcome [1] | Potency [10] | Potency [3] | Potency [4] | outcome [5] | Potency [6] | Potency [7] | Potency [8] | Potency [9]

CC(C)OC(C)C
inactive: outcome [1] | Potency [2] | Potency [3] | Potency [4] | outcome [5] | Potency [6] | Potency [7] | Potency [8] | Potency [9]

CCOC(=O)[C@H](CCc1ccccc1)N[C@@H](C)C(=O)N1Cc2cc(OC)c(OC)cc2C[C@H]1C(=O)O
inactive: outcome [1] | Potency [2] | Potency [3] | Potency [4] | outcome [5] | Potency [7] | Potency [8] | Potency [9]

CC(C)=CCC[C@](C)(O)[C@@H]1CC=C(C)CC1
inactive: outcome [1] | Potency [10] | Potency [4] | outcome [5] | Potency [6] | Potency [7] | Potency [8] | Potency [9]
active: Potency [3] 43.6 µM

O=[N+]([O-])c1nccn1CO[C@@H](CO)[C@H](O)CO
inactive: outcome [1] | Potency [10] | Potency [3] | Potency [4] | outcome [5] | Potency [6] | Potency [7] | Potency [8] | Potency [9]

CCOc1ccc2nc(N)sc2c1
inactive: Potency [2] | Potency [10] | Potency [3] | Potency [4] | outcome [5] | Potency [6] | Potency [7] | Potency [8] | Potency [9]

CCC/C=C/CO
inactive: outcome [1] | Potency [10] | Potency [3] | Potency [4] | outcome [5] | Potency [6] | Potency [7] | Potency [8] | Potency [9]

CCCCC(CC)COC(=O)COc1cc(Cl)c(Cl)cc1Cl (stereo not given)
inactive: Potency [2] | Potency [10] | Potency [3] | Potency [4] | outcome [5] | Potency [6] | Potency [7] | Potency [8]
